From PubChem BioAssay (EPA / NIEHS)
Inconclusive results are not listed. The source made the active and inactive calls. How the source made its calls, unless noted: active means hit-call score of the fitted dose curve at least 0.9, where 1 is the maximum; inactive means score below 0.9.

Columns and labels:
[1] = ATG_TAL_CIS: Attagene CIS-FACTORIAL HepG2 Assay for human TAL Basal Promoter (AID 2282966); settings: HepG2 Attagene cis-factorial TAL promoter reporter; actives raise or lower the signal;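 further: background control endpoint measuring basal TAL promoter reporter mRNA not a specific factor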
Outline: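 Transiently transfected HepG2 (cis-regulated reporter units), 24 h treatment, mRNA read by fluorescent CE after RT-PCR; bidirectional fit, DMSO baseline.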

[2] = ATG_VDRE_CIS: Attagene CIS-FACTORIAL HepG2 Assay for human Vitamin D Receptor Element (VDRE) (AID 2282968); settings: HepG2 VDRE cis-reporter transcription, actives raise or lower the signal
Outline: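 Readout is VDRE-driven reporter mRNA reflecting endogenous factor activity in human HepG2 cells, sampled 24 h post-dose. Quantification used labelled RT-PCR products separated by capillary electrophoresis; bidirectional analysis relative to DMSO.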

[3] = target: Nuclear receptor subfamily 1 group I member 3 (Homo sapiens) (UniProt Q14994); experiment: ATG_CAR_TRANS: Attagene TRANS-FACTORIAL HepG2 Assay for human Constitutive Androstane Receptor (CAR) (AID 2282969; active means hit-call score of the fitted dose curve at least 0.9, where 1 is the maximum;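 further: activators raise reporter mRNA above DMSO so AC50 marks induction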); settings: HepG2 Attagene TRANS-FACTORIAL CAR reporter
Outline: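 Signal is reporter mRNA induction relative to DMSO, measured 24 h after dosing by RT-PCR with fluorescent primer extension and capillary electrophoresis. Human HepG2 liver cells carried transiently transfected chimeric NR-Gal4/GAL4-UAS reporter constructs.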

[4] = target: Estrogen receptor (Homo sapiens) (UniProt P03372); experiment: ATG_ERa_TRANS: Attagene TRANS-FACTORIAL HepG2 Assay for human Estrogen Receptor alpha (ERa) (AID 2282970; active means hit-call score of the fitted dose curve at least 0.9, where 1 is the maximum); settings: HepG2 Attagene TRANS ERa GAL4 reporter, mRNA
Outline: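 One of 30 multiplexed endpoints from a HepG2 TRANS system, this one reports ERa-Gal4-driven reporter mRNA. Transcripts were quantified 24 hours post-dosing by fluorescent RT-PCR and capillary electrophoresis, with activity scored as induction over DMSO.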

[5] = target: X-box-binding protein 1 (Homo sapiens) (UniProt P17861); experiment: ATG_Xbp1_CIS: Attagene CIS-FACTORIAL HepG2 Assay for human X-box Binding Protein 1 (XBP1) (AID 2282972); settings: HepG2 XBP1 cis-element reporter, Attagene multiplex; actives raise or lower the signal
Outline: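 Human hepatoma HepG2, cis-element reporter system, 24 h treatment; mRNA quantified by RT-PCR/CE fluorescence; fit relative to DMSO.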

[6] = ATG_M_19_TRANS: Attagene TRANS-FACTORIAL HepG2 Assay for M19 Transcription Factor (Internal Marker) (AID 2282974; active means hit-call score of the fitted dose curve at least 0.9, where 1 is the maximum); settings: HepG2 Attagene TRANS-FACTORIAL M19 internal marker reporter
Outline: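 After transfection of HepG2 with GAL4-UAS-driven reporter constructs, cells are dosed for 24 h. Total RNA is reverse-transcribed, reporter sequences PCR-amplified and labelled, then HpaI-digested and sized by capillary electrophoresis.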

[7] = ATG_GAL4_TRANS: Attagene TRANS-FACTORIAL HepG2 Assay for GAL4 (Internal Marker) (AID 2282976; active means hit-call score of the fitted dose curve at least 0.9, where 1 is the maximum); settings: HepG2 Attagene TRANS GAL4 internal marker reporter
Outline: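 HepG2 cells transiently transfected with multiplexed GAL4-UAS reporter constructs were dosed for 24 h. Reporter mRNA was measured by RT-PCR, 6-FAM primer extension, HpaI digestion and capillary electrophoresis, and gain of signal was fitted relative to DMSO.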

[8] = target: Steroid hormone receptor ERR1 (Homo sapiens) (UniProt P11474); experiment: ATG_ERRa_TRANS: Attagene TRANS-FACTORIAL HepG2 Assay for human Estrogen-Related Receptor alpha (ERRa) (AID 2282971; active means hit-call score of the fitted dose curve at least 0.9, where 1 is the maximum); settings: HepG2 Attagene TRANS reporter, ERRa transactivation
Outline: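 HepG2 cells transiently transfected with multiplexed GAL4-UAS reporter units reading chimeric ERRa-Gal4 activity; 24 h compound exposure. Reporter mRNA measured by RT-PCR, 6-FAM labelling, HpaI digest and capillary electrophoresis; gain of signal fitted versus DMSO baseline.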

[9] = target: Estrogen-related receptor gamma (Homo sapiens) (UniProt P62508); experiment: ATG_ERRg_TRANS: Attagene TRANS-FACTORIAL HepG2 Assay for human Estrogen-Related Receptor gamma (ERRg) (AID 2282977; active means hit-call score of the fitted dose curve at least 0.9, where 1 is the maximum;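 further: hits increase reporter signal over DMSO so potencies reflect activators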); settings: HepG2 Attagene TRANS reporter, ERRg transactivation
Outline: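 Induction of reporter transcripts through a chimeric NR-Gal4 protein is quantified in transfected human HepG2 liver cells after 24 h chemical exposure, using RT-PCR with capillary electrophoresis detection and DMSO as baseline.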

Chain of Estrogen receptor (Homo sapiens) (P03372 whole entry, looked up, the tested form may be a part): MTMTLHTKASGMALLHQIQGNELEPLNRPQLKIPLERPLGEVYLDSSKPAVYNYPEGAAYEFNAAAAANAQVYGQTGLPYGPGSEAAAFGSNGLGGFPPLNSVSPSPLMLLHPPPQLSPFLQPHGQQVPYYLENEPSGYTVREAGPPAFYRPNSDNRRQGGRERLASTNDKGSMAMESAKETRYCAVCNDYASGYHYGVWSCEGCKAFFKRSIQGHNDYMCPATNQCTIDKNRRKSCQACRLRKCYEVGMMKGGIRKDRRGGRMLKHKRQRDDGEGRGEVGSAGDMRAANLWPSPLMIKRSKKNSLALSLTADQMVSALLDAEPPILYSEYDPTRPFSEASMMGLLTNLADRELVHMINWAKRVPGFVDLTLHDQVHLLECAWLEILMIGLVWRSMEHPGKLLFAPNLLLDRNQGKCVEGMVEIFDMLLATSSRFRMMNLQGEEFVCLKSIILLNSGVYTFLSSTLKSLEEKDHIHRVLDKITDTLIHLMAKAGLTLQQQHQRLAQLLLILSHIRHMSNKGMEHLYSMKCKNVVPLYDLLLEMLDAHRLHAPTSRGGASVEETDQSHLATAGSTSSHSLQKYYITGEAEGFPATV
Chain of X-box-binding protein 1 (Homo sapiens) (P17861 whole entry, looked up): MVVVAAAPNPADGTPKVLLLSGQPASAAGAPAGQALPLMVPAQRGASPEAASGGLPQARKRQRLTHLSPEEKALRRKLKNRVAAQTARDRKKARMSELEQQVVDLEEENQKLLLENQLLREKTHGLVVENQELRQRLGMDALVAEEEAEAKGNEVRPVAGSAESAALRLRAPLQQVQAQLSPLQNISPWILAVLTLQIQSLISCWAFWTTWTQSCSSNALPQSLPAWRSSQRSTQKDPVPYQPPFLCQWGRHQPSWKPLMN
Chain of Estrogen-related receptor gamma (Homo sapiens) (P62508 whole entry, looked up, the tested form may be a part): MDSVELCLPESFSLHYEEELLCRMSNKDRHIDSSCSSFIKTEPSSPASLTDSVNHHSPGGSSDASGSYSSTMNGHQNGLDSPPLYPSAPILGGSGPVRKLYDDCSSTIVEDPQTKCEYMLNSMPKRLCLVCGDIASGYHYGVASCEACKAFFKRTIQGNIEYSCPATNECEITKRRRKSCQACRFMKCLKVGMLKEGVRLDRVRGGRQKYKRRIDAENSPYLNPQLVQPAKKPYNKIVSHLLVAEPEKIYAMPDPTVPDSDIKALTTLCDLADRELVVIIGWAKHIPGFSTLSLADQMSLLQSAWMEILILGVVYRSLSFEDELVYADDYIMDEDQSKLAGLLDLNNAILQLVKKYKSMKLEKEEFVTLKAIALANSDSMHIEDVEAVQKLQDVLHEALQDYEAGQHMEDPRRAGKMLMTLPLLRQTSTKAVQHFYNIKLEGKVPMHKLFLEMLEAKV
Chain of Steroid hormone receptor ERR1 (Homo sapiens) (P11474 whole entry, looked up, the tested form may be a part): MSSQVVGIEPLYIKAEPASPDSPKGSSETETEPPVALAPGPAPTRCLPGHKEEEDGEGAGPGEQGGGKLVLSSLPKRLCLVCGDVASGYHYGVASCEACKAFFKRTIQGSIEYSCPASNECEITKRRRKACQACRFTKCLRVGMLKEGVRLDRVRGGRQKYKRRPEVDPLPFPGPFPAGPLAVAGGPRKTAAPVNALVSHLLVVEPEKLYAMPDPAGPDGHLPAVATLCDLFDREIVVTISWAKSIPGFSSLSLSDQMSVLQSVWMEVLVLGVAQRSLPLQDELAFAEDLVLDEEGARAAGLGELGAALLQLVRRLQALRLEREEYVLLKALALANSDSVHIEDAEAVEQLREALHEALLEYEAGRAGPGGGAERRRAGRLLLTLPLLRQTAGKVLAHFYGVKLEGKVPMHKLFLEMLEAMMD
Chain of Nuclear receptor subfamily 1 group I member 3 (Homo sapiens) (Q14994 whole entry, looked up, the tested form may be a part): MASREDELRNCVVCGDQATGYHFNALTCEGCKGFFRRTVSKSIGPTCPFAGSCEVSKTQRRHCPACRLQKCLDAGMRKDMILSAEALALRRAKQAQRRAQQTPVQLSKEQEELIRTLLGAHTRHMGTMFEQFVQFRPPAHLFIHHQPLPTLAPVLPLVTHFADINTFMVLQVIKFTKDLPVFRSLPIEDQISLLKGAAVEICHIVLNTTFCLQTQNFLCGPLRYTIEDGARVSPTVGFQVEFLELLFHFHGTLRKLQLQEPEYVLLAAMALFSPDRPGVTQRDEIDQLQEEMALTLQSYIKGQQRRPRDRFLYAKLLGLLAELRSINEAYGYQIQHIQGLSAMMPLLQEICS

Q: With CC(C)=CCC/C(C)=C\C#N as the molecule, how does the outcome [1] read?
A: inactive

Q: And the outcome [2]?
A: inactive

Q: And the outcome [3]?
A: inactive

Q: And the outcome [4]?
A: inactive

Q: And the outcome [5]?
A: inactive

Q: And the outcome [6]?
A: inactive

Q: And the outcome [7]?
A: inactive

Q: For CCC(C)C=O (stereo not given), which outcome [1] is on record?
A: inactive

Q: And the outcome [2]?
A: inactive

Q: What about the outcome [5] of the same molecule?
A: inactive

Q: And the outcome [6]?
A: inactive

Q: With CC(C)c1ccc2c(C(C)C)cc(C(C)C)c(S(=O)(=O)O)c2c1 as the molecule, how does the outcome [1] read?
A: inactive

Q: What about the AC50 [2] of the same molecule?
A: 8.94 µM (active)

Q: And the AC50 [4]?
A: 45.4 µM (active)

Q: What about the outcome [5] of the same molecule?
A: inactive

Q: What about the outcome [7] of the same molecule?
A: inactive

Q: Which outcome [1] does the source give for COc1ccc([C@@H]2CC(=O)c3c(O)cc(O[C@@H]4O[C@H](CO[C@@H]5O[C@@H](C)[C@H](O)[C@@H](O)[C@H]5O)[C@@H](O)[C@H](O)[C@H]4O)cc3O2)cc1OC here?
A: inactive

Q: What about the outcome [2] of the same molecule?
A: inactive

Q: What about the outcome [5] of the same molecule?
A: inactive

Q: What about the outcome [7] of the same molecule?
A: inactive

Q: For N=c1ccn2c(n1)O[C@H]1[C@H](O)[C@@H](CO)O[C@H]12, which outcome [1] is on record?
A: inactive

Q: And the outcome [2]?
A: inactive

Q: What about the outcome [8] of the same molecule?
A: inactive

Q: What about the outcome [5] of the same molecule?
A: inactive

Q: And the outcome [6]?
A: inactive

Q: What about the outcome [9] of the same molecule?
A: inactive

Q: With Nc1ccc(Cl)cc1Cl as the molecule, how does the outcome [1] read?
A: inactive

Q: What about the outcome [5] of the same molecule?
A: inactive

Q: And the outcome [9]?
A: inactive

Q: Which results are given for CCCCCCCCO[C@@H]1O[C@H](CO)[C@@H](O)[C@H](O)[C@H]1O?
A: outcome [1]: inactive; outcome [2]: inactive; outcome [5]: inactive; outcome [6]: inactive; outcome [7]: inactive

Q: Which outcome [1] does the source give for CCCCCCCCc1ccc(Nc2ccc(CCCCCCCC)cc2)cc1 here?
A: inactive

Q: What about the AC50 [2] of the same molecule?
A: 19.8 µM (active)

Q: What about the outcome [4] of the same molecule?
A: inactive

Q: What about the outcome [8] of the same molecule?
A: inactive

Q: What about the outcome [5] of the same molecule?
A: inactive

Q: And the outcome [6]?
A: inactive

Q: And the outcome [9]?
A: inactive

Q: What does the source list for c1ccc(-c2ccccn2)nc1?
A: outcome [1]: inactive; outcome [2]: inactive; outcome [5]: inactive; outcome [9]: inactive

Q: For Cc1cccc(C(=O)O)c1, which outcome [1] is on record?
A: inactive

Q: And the outcome [2]?
A: inactive

Q: What about the outcome [4] of the same molecule?
A: inactive

Q: What about the outcome [8] of the same molecule?
A: inactive

Q: What about the outcome [5] of the same molecule?
A: inactive

Q: What about the outcome [7] of the same molecule?
A: inactive

Q: With COCC(C)N (stereo not given) as the molecule, how does the outcome [1] read?
A: inactive

Q: What about the outcome [2] of the same molecule?
A: inactive

Q: And the outcome [5]?
A: inactive

Q: And the outcome [6]?
A: inactive

Q: For O=C(c1ccccc1)C1CCC1, which outcome [1] is on record?
A: inactive

Q: What about the outcome [2] of the same molecule?
A: inactive

Q: And the outcome [3]?
A: inactive

Q: And the outcome [4]?
A: inactive

Q: And the outcome [5]?
A: inactive

Q: What about the outcome [7] of the same molecule?
A: inactive

Q: With CNC(=S)NN as the molecule, how does the outcome [1] read?
A: inactive

Q: What about the outcome [2] of the same molecule?
A: inactive

Q: What about the outcome [4] of the same molecule?
A: inactive

Q: And the outcome [5]?
A: inactive

Q: What about the outcome [7] of the same molecule?
A: inactive

Q: And the outcome [9]?
A: inactive

Q: Which outcome [1] does the source give for O=C(O)c1cc(Cl)cc([N+](=O)[O-])c1Cl here?
A: inactive

Q: What about the outcome [2] of the same molecule?
A: inactive

Q: And the outcome [3]?
A: inactive

Q: And the outcome [5]?
A: inactive

Q: And the outcome [7]?
A: inactive

Q: What does the source list for C=C(C)C(=O)OCCO?
A: outcome [1]: inactive; outcome [2]: inactive; outcome [3]: inactive; outcome [4]: inactive; outcome [5]: inactive; outcome [6]: inactive; outcome [7]: inactive

Q: With N#CCc1ccc(Cl)cc1Cl as the molecule, how does the outcome [1] read?
A: inactive

Q: What about the outcome [2] of the same molecule?
A: inactive

Q: And the outcome [3]?
A: inactive

Q: And the outcome [4]?
A: inactive

Q: What about the outcome [5] of the same molecule?
A: inactive

Q: What about the outcome [6] of the same molecule?
A: inactive

Q: For O=c1cc[nH]c(=S)[nH]1, which outcome [1] is on record?
A: inactive

Q: And the outcome [4]?
A: inactive

Q: What about the outcome [5] of the same molecule?
A: inactive

Q: And the outcome [9]?
A: inactive

Q: Which outcome [1] does the source give for Cc1ccc2c(c1)C(=O)c1ccccc1C2=O here?
A: inactive

Q: What about the outcome [2] of the same molecule?
A: inactive

Q: What about the outcome [3] of the same molecule?
A: inactive

Q: What about the AC50 [4] of the same molecule?
A: 12.4 µM (active)

Q: And the outcome [5]?
A: inactive

Q: And the outcome [7]?
A: inactive
